Measured values published in the supplement of paper PMC11577813, “Eurasian spruce bark beetle detects lanierone using a highly expressed specialist odorant receptor, present in several functional sensillum types” (BMC Biology, 2024).
± gives the standard deviation of the averaged measurements.

Tested on: lanierone-responsive B-neuron OSN class (ItypOR36)
Assay: net action potential response of lanierone B-neuron (blank-subtracted) (spikes/s (Hz)); higher = stronger excitation
Settings: 10 µg on filter paper, neuron: B neuron (small spike amplitude)
Protocol: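 Single sensillum recordings from antennal olfactory sensilla of live adult Ips typographus. Each compound was 10 µg in paraffin oil, delivered as a 0.5 s puff. Net response = spikes in the first 0.5 s of response minus the 0.5 s pre-stimulus count, doubled to give Hz, with blank response subtracted. Values are for the small-spike lanierone-responsive B-neuron (putatively expressing ItypOR36), recorded in sensilla co-housing the A-neuron class; N = 1-4, averaged.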

[1] = co-localized A-neuron class: (4S)-cis-verbenol
[2] = co-localized A-neuron class: (5S,7S)-trans-conophthorin
[3] = co-localized A-neuron class: (+)-isopinocamphone
[4] = co-localized A-neuron class: (+)-trans-4-thujanol
[5] = co-localized A-neuron class: ipsdienol
[6] = co-localized A-neuron class: myrcene
[7] = co-localized A-neuron class: p-cymene

Structure (SMILES) | net action potential response [1] | net action potential response [2] | net action potential response [3] | net action potential response [4] | net action potential response [5] | net action potential response [6] | net action potential response [7]
CCCCCC(O)CC (racemic) [(±)-3-Octanol] | 1.33 ± 7.6 | -1 ± 3.5 | -3.33 ± 4.2 | -4 ± 8.6 | -4.67 ± 4.2 | -6 | -3.33 ± 5.8
CC12CCC(CC1)C(C)(C)O2 [1,8-Cineole] | 4 ± 9.2 | -6.67 ± 6.1 | 0.667 ± 4.2 | -1 ± 2.6 | 0 ± 10 | -4 | 0 ± 5.3
C=CC(O)CCCCC (racemic) [(±)-1-Octen-3-ol] | -6.67 ± 5 | -0.5 ± 2.5 | -2 ± 4 | 0 ± 1.6 | -3.33 ± 1.1 | 4 | 0.667 ± 3.1
CC(C)[C@@]12CC[C@@](C)(O)[C@@H]1C2 [(+)-trans-4-Thujanol] | -3.33 ± 4.2 | 0 ± 5.9 | 0.667 ± 1.1 | -6.5 ± 5.5 | -0.667 ± 2.3 | 2 | -1.33 ± 3.1
C=Cc1ccc(OC)cc1 [4-Vinyl anisole] | 1.33 ± 9 | 3.33 ± 4.6 | 1.33 ± 9.2 | -2.5 ± 5.5 | 2.67 ± 6.4 | 0 | 0 ± 7.2
CCC1CCC2(CCCO2)O1 (racemic) [(±)-Chalcogran] | -1.33 ± 5.8 | -4 ± 5.3 | -1.33 ± 2.3 | -1.5 ± 3.4 | -0.667 ± 1.1 | -8 | -2.67 ± 2.3
